TCR activator – activates T cell receptor signaling. primary human leukocytes, anti-CD3, IL-2 HTRF, 48 h. 330,000 tested, under 10 active. AID 504894. Potency, µM (highest dose often 9.22 µM), without a hit: at the top dose activation of IL-2 secretion, actives largely listed as activators; also: % of control where 0% means no effect
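48 hr co-incubation of compounds, a-CD3 beads and primary human leukocytes; IL-2 quantified homogeneously by HTRF with anti-IL-2 K and d2 conjugates.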
Sfp PPTase inh – Sfp phosphopantetheinyl transferase inhibition. Biochemical Sfp PPTase activity, qHTS. AID 1490. actives 3.5% (n = 310,000). Q9F4F7. Potency, µM, for inactives: largest response in the series, negative = inhibition, hits mostly inhibitors;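 also: the enzyme is Sfp with the accession as filed and its product quenches rhodamine fluorescence; potency is read from the fitted curve at half-maximal effect; 0% = enzyme reaction without inhibitor and -100% = no enzyme wells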
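Step 1, compound plus 15 nM Sfp-PPTase, 15 min, room temperature. Step 2, add rhodamine-CoA (5 uM) and BHQ-2-YbbR (12.5 uM). Step 3, read 525/598 nm fluorescence at 0 and 30 min.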
uPA generation – inhibitors of cell surface uPA generation | cell surface uPA generation assay, qHTS | Potency, µM (doses to about 38.3 µM), inactives show at the top dose activity change, negative = inhibition, usual class: inhibitors | actives 0.31% (n = 330,000) | AID 540303; active = well fitted inhibition curve with a large enough effect; inconclusive = small, poorly fitted or top-dose-only effect; inactive = no such curve, though single readings can be large or run the other way; tested in mouse RAW 264.7 cells; also: potency is read from the fitted curve at half-maximal effect; % is scaled to controls: 0 for no effect and ±100 for the full control effect; nearly all actives have a fitted effect of over 55% in size
ClpP mod – qHTS Assay for Activators of ClpP; AID 651965, 2013; actives 1.9% (n = 340,000); ATP-dependent Clp protease proteolytic subunit (Bacillus subtilis (strain 168)), P80244; Potency, µM (doses to about 57.5 µM), without a hit: at the highest dose activity change, negative = active; purified B. subtilis ClpP, FRET peptide cleavage, 20 min; active = well fitted falling curve with a large enough effect; inconclusive = small, poorly fitted or top-dose-only effect; inactive = no such curve, though single readings can be large or run the other way; also: potency is read from the fitted curve at half-maximal effect; the source files actives as falling curves though it sought activators and does not explain the sign; nearly all actives have a fitted effect of over 65% in size
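Buffer: 100 mM Tris/HCl pH8, 100 mM KCl, 0.05% low protease BSA, 2.5% glycerol, 0.01% Tween-20. ClpP 10 microg/mL final; 20 min RT; delta FRET normalized to ADEP and DMSO controls.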
* = called active by the depositor; ? = inconclusive; . = not tested or not shown; [ ] = remark or other dose. Only some compounds are listed: those with a hit (about 4.2% of all), similar ones and a draw of the others. Unless noted, calls follow the shape of the dose curve; as a rule, active = well fitted curve in the direction sought with a large enough effect; inconclusive = small, poorly fitted or top-dose-only effect, or another doubt; inactive = no such curve, though single readings can be large; an effect the other way counts as inactive or inconclusive.

SMILES | TCR activator | Sfp PPTase inh | uPA generation | ClpP mod
Cc1cc(NC(=NC2CC2)c2ccccc2F)n(-c2ccccc2)n1 | -6.5% | 1.4% | -0.8% | -2.6%
O=C(CSc1nnc2ccccn12)Nc1ccc2c(c1)OCCO2 | -4.0% | 6.2% | 1.4% | .
CC(C)C1C(=O)N(Cc2cn(CC3CCCCC3)nn2)CCS(=O)(=O)N1Cc1ccc(-c2ccc(Cl)nc2)cc1 (configuration not stated) | . | . | . | -5.5%
N#Cc1c(-c2ccco2)cc(C2CC2)nc1N | 4.8% | 31.6µM* | . | 47.8%
O=C(Nc1ccccc1C(=O)Nc1ccccn1)c1ccc([N+](=O)[O-])cc1 | -0.2% | -14.6% | -1.1% | 31.6µM*
Cc1cc(NC(=O)COc2ccc(C)c(C)c2)no1 | -2.0% | 16.0% | 1.8% | .
CC1Cc2cc(S(=O)(=O)CCC(=O)Nc3ccc(F)cc3Cl)ccc2N1C(=O)C1CC1 (configuration not stated) | . | . | . | -0.2%
COC(=O)c1ccc(CSc2ccc3nnc(-c4cccc(F)c4)n3n2)o1 | 6.3% | 50.1µM* | -6.5% | ?
O=C(N/N=C/c1ccc(Cl)cc1)c1cc2c(s1)-c1ccccc1CC2 | -0.3% | 17.3% | 1.4% | 28.2µM*
CCn1c2ccccc2c2cc(/C=N/NC(=O)c3ccccc3)ccc21 | -1.5% | 27.1% | -10.1% | 22.4µM*
CC(=O)Nc1ccc(NC(=O)C(C)OC(=O)c2cccc(S(=O)(=O)N3CCCCC3)c2)cc1 (configuration not stated) | -4.0% | 3.7% | -6.2% | 28.2µM*
O=S(=O)(c1ccc(Br)cc1)c1nnn2c1nc(NCc1cccs1)c1sccc12 | . | . | . | 28.2µM*
CCOC(=O)c1cnn2c1[nH]c(=O)c1ccccc12 | -4.1% | 19.5% | 2.8% | 3.55µM*
O=C(NCCc1ccccn1)/C(=C/c1ccco1)NC(=O)c1ccccc1 | -4.2% | ? | -0.8% | 0.2%
O=C(CCS(=O)(=O)c1ccc(F)cc1)Nc1nc(-c2ccncc2)cs1 | 0.7% | 12.6µM* | ? | -0.1%
N#Cc1c(N)n(CCOC(=O)c2cccc(Br)c2)c2nc3ccccc3nc12 | 4.0% | -4.8% | -1.7% | ?
COc1ccc2[nH]c(C)c(C(=O)CN(C)CC(OC)OC)c2c1 | . | . | . | -1.9%
O=S1(=O)C=C[C@@H](COCc2ccccc2)N1Cc1ccc(Br)cc1 | . | . | . | -1.8%
CC(C)CCCC(C)C1CC(=O)C2=C3CCC4CC(O)CCC4(C)C3CCC21C (configuration not stated) | . | -11.1% | . | .
CC(C)(C)OC(=O)NCC12C=CC(O1)C1C(=O)N(Cc3ccccc3)C(=O)C12 (configuration not stated) | -4.2%[46.1 µM] | 70.8µM* | 5.0% | -6.5%
CCOC(=O)c1csc(N)c1-c1ccc([N+](=O)[O-])cc1 | 3.6% | 50.1µM* | -4.0% | 0.5%
COc1ccc(-n2c(SCC(=O)N/N=C(\C)c3cccnc3)nc3ccccc3c2=O)cc1 | -7.2% | 1.5% | -4.6% | 31.6µM*
O=C(CSc1nnc2c(n1)[nH]c1ccccc12)OCc1ccccc1 | 8.4%[46.1 µM] | 12.4% | 0.9% | -2.0%
O=C(NC(Cc1ccccc1)C(=O)O)/C(=C\c1ccco1)NC(=O)c1ccccc1Br (configuration not stated) | 6.1%[46.1 µM] | 50.1µM* | -1.3% | 2.2%
COc1ccccc1CNC(=O)CN1C(=O)CSc2ccc(S(=O)(=O)N(C)C)cc21 | . | . | . | 2.3%
SMILES | TCR activator | Sfp PPTase inh | uPA generation | ClpP mod
Oc1cccc(/C=N/N(Cc2ccccc2)c2ccccc2)c1 | 8.4% | 19.1% | 4.3% | .
COc1ccc(NS(=O)(=O)c2cc(NC(=O)c3ccc(=O)[nH]c3)ccc2C)cc1 | . | . | 23.2% | -0.3%
CCCCNC(=O)c1cccc2c(=O)c(C)c(-c3ccccc3)oc12 | -12.2%[46.1 µM] | 24.1% | -10.4% | 28.2µM*
COc1ccc(NC(=O)c2cc3c(s2)-c2c(C)cccc2OC3)cc1Cl | . | . | . | 25.1µM*
O=C(COC(=O)CCCN1C(=O)c2cccc3cccc(c23)C1=O)Nc1cccc(C(F)(F)F)c1 | 1.7%[46.1 µM] | 2.1% | 5.1% | 28.2µM*
CCOC(=O)CCN1C(=O)[C@H]2[C@H]3[C@H](O)[C@H](O)C/C(=N/OC[C@@H](O)COCc4ccco4)[C@H]3CC[C@@H]2C1=O | . | -4.5% | . | .
CCc1ccccc1NC(=O)Nc1cccn(Cc2ccccc2F)c1=O | -1.4% | 4.3% | 14.6% | 4.1%
C[C@@H]1CN([C@H](C)CO)C(=O)CCCn2nncc2CO[C@H]1CN(C)CC1CC1 | . | . | . | 0.0%
CC1CCN(C(=O)COc2ccc(S(=O)(=O)N3CCCC3)cc2)CC1 | -0.2% | 3.8% | -0.1% | .
Cc1cc(C)nc(NC(=O)c2cc(-c3ccc(C)s3)nc3ccccc23)c1 | 0.3%[46.1 µM] | -9.0% | 1.6% | 15.8µM*
FC(F)(F)c1cccc(NC(=S)NNC(=S)Nc2ccc(Cl)cc2)c1 | . | 25.1µM* | . | .
COc1ccc(-c2n[nH]c(C(F)(F)F)c2-c2cc3ccccc3o2)c(O)c1 | 1.8% | 4.6% | -16.6% | 25.1µM*
CC1=CC(C)(C)Nc2ccc(OC(=O)C(Cc3ccccc3)N3C(=O)c4ccccc4C3=O)cc21 (configuration not stated) | 2.0% | 28.9% | -5.0% | -5.8%
CC(C)Cn1c(N)c(C(=O)COC(=O)c2c(O)c(Cl)cc(Cl)c2Cl)c(=O)n(C)c1=O | 5.5% | . | 16.8% | -2.4%
CC[n+]1ccc2cc(OC)c(OC)cc2c1Cc1ccc(OC)c(OC)c1 | 3.9% | ? | -0.8% | .
Cc1cc(C)nc(SCC(=O)c2ccc(O)cc2O)n1 | -2.8% | 44.7µM* | 8.1% | 0.1%
O=C(O)c1cccc(NC2=C(Cl)C(=O)c3ccccc3C2=O)c1 | -1.0% | 25.1µM* | ? | -0.2%
CCCCCCCOc1ccc(CC(=O)NO)cc1 | . | . | . | -5.4%
O=C(NCCCc1nc2ccccc2n1Cc1ccccc1Cl)c1ccco1 | . | . | . | -2.0%
O=C(/C=C/c1ccco1)N(Cc1cccc(Cl)c1)C1CCS(=O)(=O)C1 (configuration not stated) | 0.7% | 31.6µM* | -2.5% | .
Cc1ccc(C(=O)Nc2nc(C)c(C(=O)N(C)C)s2)o1 | -4.4% | 2.4% | -14.9% | -1.7%
COc1cccc(/C=N/Nc2nc3ccccc3[nH]2)c1O | 9.5% | -9.3% | ? | -4.9%
CC(=O)Nc1ccc(S(=O)(=O)NNC(=S)NCC2CCCO2)cc1 (configuration not stated) | 4.3% | 56.2µM* | -10.5% | -0.4%
COC(=O)c1c(-n2cnnn2)sc(C)c1C | 4.2% | 14.0% | . | 22.4µM*
CC1=CC(C)(C)Nc2ccc(OC(=O)CN3C(=O)c4cccc5cccc(c45)C3=O)cc21 | 0.9% | 39.8µM* | -4.8% | -9.1%
SMILES | TCR activator | Sfp PPTase inh | uPA generation | ClpP mod
COc1ccccc1-c1nnc(NC(C)=O)s1 | -4.3% | -9.8% | -3.9% | 28.2µM*
O=C(NCc1n[nH]c(=S)n1-c1ccc(F)cc1)c1ccc(S(=O)(=O)N2CCOCC2)cc1 | 13.2% | 44.7µM* | 6.4% | -0.1%
Cc1ccc(-c2cn3c(n2)sc2cc(C(=O)N4CCCCC4)ccc23)cc1 | . | . | . | 25.1µM*
COc1cccc(OCc2nnc(SCC(=O)NCc3ccco3)n2CCc2ccccc2)c1 | 3.0% | 50.1µM* | -2.1% | -0.7%
O=C(Cc1ccc(-n2cccc2)cc1)NCc1ccccc1Cl | -11.0%[46.1 µM] | 0.8% | -20.5% | 1.6%
COc1ccccc1NC(=O)CCN1C(=O)/C(=C\c2cc(OC)c(OC)c(OC)c2)SC1=S | 0.9% | 56.2µM* | 3.1% | 0.3%
